# High-throughput results deposited in PubChem BioAssay by Sanford-Burnham Center for Chemical Genomics.
# TIM10 inh – growth inhibitors of isogenic TIM10 control yeast, primary screen, counter-screen for tim10-1 yeast inhibitor project, luminescence, uHTS; AID 463195, 2010; S. cerevisiae TIM10 strain growth, BacTiter-Glo luminescence, 24 h; inhibition, % at 10 µM; hit rate 1.4% among 330,000;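 active means inhibition of 40% or more at the single tested concentration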;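 further: wild-type TIM10 isogenic control strain grown at permissive 25 °C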
# tim10-1 inh – growth inhibitors of tim10-1 mutant yeast, primary screen, luminescence, uHTS; S. cerevisiae tim10-1 ts strain growth, BacTiter-Glo, 24 h; inhibition, % at 20 µM; hit rate 2.2% among 330,000; AID 463190, 2010;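 active means inhibition of at least 40%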;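 further: mutant grown at 25 °C; 0% = DMSO wells with yeast and 100% = wells holding no yeast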
# NALP3 yeast inh – NALP3 inflammasome inhibitors in reconstituted yeast, primary screen, luminescence, uHTS | Yeast reconstituted NLRP3/ASC/caspase-1, beta-gal luminescence, 24 h | inhibition, % at 10 µM | hit rate 0.39% among 330,000;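 active means inhibition of 50% or more; inactive means inhibition below 50%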;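 further: plate controls were induced DMSO wells for no effect and uninduced yeast grown without galactose for full effect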
# tim23-1 inh – growth inhibitors of tim23-1 mutant yeast, primary screen, luminescence, uHTS; S. cerevisiae tim23-1 growth, BacTiter-Glo luminescence, 24 h; AID 463212, 2010; hit rate 1.3% among 330,000; inhibition, % at 20 µM;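 active means growth inhibition of the mutant yeast at or above 50%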;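 further: temperature-sensitive mutant grown at 25 °C; plate controls were DMSO-treated mutant yeast for no effect and medium wells lacking yeast for full effect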
# NALP1 inh – NALP1 inflammasome inhibitors in reconstituted yeast, colorimetric, S. cerevisiae, triplicate retest. S. cerevisiae NALP1/ASC/caspase-1 growth, X-gal OD620, 72 h. inhibition, % at 10 µM. hit rate 0.61% among 280,000; in the data active means inhibition mostly above about 24%, no sharp cut-off; inactive means mostly below about 32%
# tim10-1 conf – growth inhibitors of tim10-1 mutant yeast, confirmation, single concentration, luminescence, S. cerevisiae; shares compounds with tim10-1 inh; S. cerevisiae tim10-1 ts strain growth, BacTiter-Glo, 24 h; inhibition, % at 20 µM; hit rate 56% among 7,400;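 active means inhibition of yeast growth at or above a set limit in either of two repeat tests at 20 µM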;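 further: tim10-1 mutant grown at permissive 25 °C to find synthetic lethal compounds; 0% = DMSO yeast wells and 100% = medium wells without yeast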
# * hit, by the source's call; x = not tested or not shown. Most compounds without a hit are left out; they make up all but 4% or so of the library.
SMILES,TIM10 inh,tim10-1 inh,NALP3 yeast inh,tim23-1 inh,NALP1 inh,tim10-1 conf
O=C(CN1C(=O)NC2(CCOc3ccccc32)C1=O)N1CCCCC1 (stereo not given),-4,-13,14,-12,x,x
Cc1cc(-c2ccc(C)c(S(=O)(=O)NCC3CCN(Cc4ccc(F)cc4)CC3)c2)on1,-11,42*,15,-24,15,-81
Cn1c(CCC(=O)Nc2cc(S(C)(=O)=O)ccc2Cl)nc2cc(S(=O)(=O)N3CCOCC3)ccc21,1,10,16,-2,x,x
Cc1c(Cl)cccc1NC(=O)c1cc(-c2ccccc2O)n[nH]1,-1,8,21,-11,3,x
Cc1sc2nc(CN(Cc3cccs3)C(=O)NC3CCCCC3)[nH]c(=O)c2c1C,29,24,15,-11,22,x
CCn1c(SC(C)C)nnc1-c1cc(-c2ccccc2)sc1N,39,46*,28,39,15,38*
S=c1nc[nH]c2c1sc1nc(N3CCOCC3)c3c(c12)CCCC3,23,43*,2,36,23,19
CC(=O)N1CCN(c2cc(N3CCc4ccccc4C3)c(F)cc2[N+](=O)[O-])CC1,25,52*,15,43,5,32*
COc1ccc(/C=C2\SC(=O)N(CCNC(=O)Cn3cnnn3)C2=O)cc1,-349,-124,-7,-167,6,x
Nc1c2c(nc3ccc(Br)cc13)N(c1ccccc1)CC2,18,29,4,21,3,x
COc1ccc(CCNC(=O)CC2SC(=NCCc3ccccc3)NC2=O)cc1 (stereo not given),12,-3,-4,6,27,x
Cn1c(NNC(=O)C2CCCCC2)cc(=O)n(C)c1=O,-2,7,6,16,-9,x
Cc1ccc(S(=O)(=O)N2CCCCC2)cc1C(=O)OC1CCCCC1=O (stereo not given),14,41*,2,28,x,28
O=S(=O)(c1ccc2c(c1)OCCO2)N1CCC(O)(c2ccc(Cl)cc2)CC1,13,49*,15,35,35*,36*
O=[N+]([O-])c1ccccc1/C=C/C=N/n1c(-c2ccccc2)n[nH]c1=S,36,42*,17,29,25,36*
O=c1c2ccccc2nc2c3ccccc3c(NCCO)nn12,32,42*,6,36,18,33*
CCOc1ccc(/C=C2/C(=O)N(c3ccc(OC)cc3)C(=S)N2CC(=O)OC)cc1OCC,31,41*,15,40,8,30
Cc1ccc(S(=O)(=O)N(Cc2ccccc2F)C(=O)N2CCN(C)CC2)cc1,-3,4,20,5,x,x
CC(C)(C)NC(=O)c1nc2nc(-c3ccccc3)cc(C(F)(F)F)n2n1,-29,-2,5,5,17,x
CCOC(=O)N1CCN(S(=O)(=O)c2ccc(C(=O)N(CCCN(C)C)c3nc4ccc(CC)cc4s3)cc2)CC1,22,43*,19,18,31,16
COc1ccc(-c2cn(CCO)nc2-c2ccc(OC)cc2)cc1,-15,32,20,11,22,x
Cc1nn(-c2ccccc2)c(Cl)c1/C=N/NS(=O)(=O)c1ccc(Br)cc1,-2,42*,18,45,35,30
Cc1nnc(SCC(=O)Nc2cc(C(F)(F)F)ccc2N2CCOCC2)o1,12,15,-7,-4,9,x
Cc1nn(Cc2cccc(C(=O)NC34CC5CC(CC(C5)C3)C4)c2)c(C)c1Br,20,43*,0,26,19,28
Cc1cc(NC(=O)Cc2cc(F)cc(F)c2)no1,13,18,9,13,6,x
Nc1ncnc2c1ncn2[C@@H]1O[C@H](CNC(=O)[C@@H]2CCN2)[C@@H](O)[C@H]1O,3,2,x,30,x,x
CCOC(=O)Cc1csc(NC(=O)c2cccs2)n1,4,-7,28,16,21,x
COc1cc(/C=C2/CCCC(C(=O)C(F)(F)F)=C2O)ccc1O,18,29,6,13,x,x
